Records with an inconclusive call do not appear. A call without a number means that no potency is given here. Calls of active or inactive are those of the source. Calls come from the whole dose curve; as a rule, active = well fitted inhibition curve with a large enough effect in the signal ratio in the repeat runs, with a control signal flat; inconclusive = weak or mixed curves, or effect the other way; inactive = flat fitted curve, though single readings scatter; the % refers to the signal ratio.

The target in this test is D(2) dopamine receptor (Homo sapiens) (UniProt P14416). The test can be described thus: Dopamine D2 receptor (DRD2) small molecule antagonists, cell-based qHTS assay (AID 1963595). The following applies: HEK293-DRD2 cAMP HTRF antagonist mode; series mostly up to 92.4 µM. The source says: National Center for Advancing Translational Sciences [NCATS]
Sequence of D(2) dopamine receptor (Homo sapiens) (P14416 whole entry, looked up): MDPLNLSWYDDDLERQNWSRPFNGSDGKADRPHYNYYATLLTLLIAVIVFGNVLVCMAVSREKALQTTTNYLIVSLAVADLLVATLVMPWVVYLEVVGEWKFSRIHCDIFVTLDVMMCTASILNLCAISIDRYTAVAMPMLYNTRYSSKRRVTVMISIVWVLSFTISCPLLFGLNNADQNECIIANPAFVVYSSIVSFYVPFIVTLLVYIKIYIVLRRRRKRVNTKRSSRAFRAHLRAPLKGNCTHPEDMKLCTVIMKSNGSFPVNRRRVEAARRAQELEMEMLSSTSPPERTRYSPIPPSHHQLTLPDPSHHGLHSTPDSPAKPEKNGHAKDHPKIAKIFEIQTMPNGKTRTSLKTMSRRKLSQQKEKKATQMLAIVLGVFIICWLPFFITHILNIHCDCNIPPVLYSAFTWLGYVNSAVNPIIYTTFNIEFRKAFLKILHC
Division of Preclinical Innovation [DPI]
U.S. Environmental Protection Agency [EPA]
National Institutes of Environmental Health Sciences [NIEHS]
National Toxicology Program [NTP]
U.S. Food and Drug Administration [FDA]
DRD2 is the D2 subtype of the dopamine receptor, which is coupled to Gi subtype of G protein-coupled receptor. This G protein-coupled receptor inhibits adenylyl cyclase activity. The DRD2-HEK293 cell line stably expressing D2 dopamine receptor can be used for screening agonists and antagonists of interactions between D2 and its ligands. The Hek293-DRD2 cAMP assay is based on HTRF technology. It measures changes of cAMP accumulation in response to Gi coupled GPCR activation or inhibition.
Tox21 Assay Protocol Summary:
DRD2-Hek293 cells were dispensed at 600 cells/3uL/well in 1536-well white plates using a Multidrop Dispenser. After the assay plates were incubated at a 37 C/5% CO2 incubator for 24 h, 1 uL of Ro20-1724 at final concentration of 0.1 mM was transferred to the assay plate by a Flying Reagent Dispenser. Following Ro20-1724 addition, 23 nL of compound dissolved in DMSO, positive controls or DMSO only was added to the assay plates via Wako pintool station. The assay plates were incubated at room temperature for 10 min. Next, 1 uL of mixture of NKH477 (final concentration at 200 nM) and quinpirole (final concentration at 12 nM) was added into the plates. After the assay plates were incubated at room temperature for an additional 30 min, 2.5 ul/well of cAMP-d2 and 2.5 ul/well of anti-cAMP-cryptate were added respectively into the assay plates using a Flying Reagent Dispenser. The plates were incubated at room temperature for 1 h. The fluorescence intensity in the plates was measured at 340 nm excitation and 665 & 620 nm emission by an Envision plate reader.
For orientation: Quantitative high-throughput screening tests each substance at several concentrations.
Turning to `Cc1cccc2c1ccc1ccccc12`, the Potency result was “inactive”.

As to `O=C(O)c1ccccc1OP(=O)(O)O`, the Potency result was “inactive”.

For `NCCc1ccc(O)c(O)c1`, the Potency entry is “inactive”.

In the case of `CC(C)CC(=O)O`, the Potency entry was “inactive”.

For `CC(N)CN` (stereo not given), the Potency result was “inactive”.

As to `CC(=O)O[C@H](CC(=O)[O-])C[N+](C)(C)C`, the Potency entry was “inactive”.

Turning to `CCN(CC)CC(=O)Oc1ccc(NC(C)=O)cc1`, the Potency entry was “inactive”.

With `COC(/C=C(\C)CCC=C(C)C)OC`, the Potency entry is “inactive”.

As to `Cc1ccc(C)cc1`, the Potency entry was “inactive”.

With `CC1CCCC(=O)C1=O` (stereo not given), the Potency result is “inactive”.

Turning to `CCCCCc1cccc(=O)o1`, the Potency entry was “inactive”.

Regarding `Cc1ccc(C(=O)Nc2ccc(S(=O)(=O)O)c3cc(S(=O)(=O)O)cc(S(=O)(=O)O)c23)cc1NC(=O)c1cccc(NC(=O)Nc2cccc(C(=O)Nc3cc(C(=O)Nc4ccc(S(=O)(=O)O)c5cc(S(=O)(=O)O)cc(S(=O)(=O)O)c45)ccc3C)c2)c1`, the Potency result was “inactive”.

Regarding `CC(C)(C)c1cc(Cc2cc(C(C)(C)C)c(O)c(C(C)(C)C)c2)cc(C(C)(C)C)c1O`, the Potency result is “inactive”.

As to `C=CCCCCCCCC`, the Potency entry was “inactive”.

`CCC(C)(C)C1CCC(OC)CC1` (stereo not given): the Potency result is “inactive”.

Take `CN(C)C(=S)SC(=S)N(C)C`: the Potency entry is “inactive”.

In the case of `NC(=O)Cc1cccc2ccccc12`, the Potency entry was “inactive”.

As to `Nc1ncnc2c1ncn2Cc1c(F)cccc1Cl`, the Potency entry is “inactive”.

As for `Nc1cc(=O)[nH]c(N)n1`, the Potency entry is “inactive”.

On to `Cc1ccc(S(N)(=O)=O)cc1`, for which the Potency entry was “inactive”.

As for `CCCCCC(C)=O`, the Potency entry is “inactive”.

Take `C/C=C/C(=O)O`: the Potency result was “inactive”.

On to `O=C(O)/C=C/c1ccccc1`, for which the Potency result was “inactive”.

Consider `CN1CCCC1`, for which the Potency result is “inactive”.

In the case of `CC(C)(Oc1ccc(CCNC(=O)c2ccc(Cl)cc2)cc1)C(=O)O`, the Potency entry was “inactive”.

For the molecule `COC(=O)c1ccccc1C(=O)c1ccc(OCCN2CCCCC2)cc1`, the Potency entry was “inactive”.

Take `CCCOC(C)=O`: the Potency entry is “inactive”.

For the molecule `CC1CCc2nccnc21` (stereo not given), the Potency result is “inactive”.

As to `CC(=O)c1ccc(O)c(C(N)=O)c1`, the Potency result was “inactive”.

On to `Cn1c(=O)c2[nH]c(Br)nc2n(C)c1=O`, for which the Potency entry is “inactive”.

Turning to `COCCOCCOCCOCCOC`, the Potency result was “inactive”.

Take `C#CC(O)CCC` (stereo not given): the Potency result was “inactive”.

For `O=C(O)c1cc(-c2ccccc2)nc2ccccc12`, the Potency entry is “inactive”.

`Cc1ncc(CSSCc2cnc(C)c(O)c2CO)c(CO)c1O`: the Potency result was “inactive”.

Consider `CCCC(=O)Nc1ccc(O)c(C(C)=O)c1`, for which the Potency entry is “inactive”.

On to `CCCN1CCCC[C@H]1C(=O)Nc1c(C)cccc1C`, for which the Potency result is “inactive”.

For the molecule `NS(=O)(=O)c1cc2c(cc1Cl)NC(C1CC3C=CC1C3)NS2(=O)=O` (stereo not given), the Potency entry was “inactive”.

With `CCOC(=O)c1ccc(N)cc1`, the Potency result is “inactive”.

`CC(C)c1cccc(O)c1`: the Potency entry was “inactive”.

In the case of `C/C(=C1\CCOC(=O)S1)N(C=O)Cc1cnc(C)nc1N`, the Potency entry was “inactive”.

(Values after PubChem BioAssay (Tox21).)
